Results filed as inconclusive are left out. Activity calls are given as the source filed them. Calls come from the whole dose curve.

Peroxisome proliferator-activated receptor delta (Homo sapiens), sequence (Q03181 whole entry, looked up): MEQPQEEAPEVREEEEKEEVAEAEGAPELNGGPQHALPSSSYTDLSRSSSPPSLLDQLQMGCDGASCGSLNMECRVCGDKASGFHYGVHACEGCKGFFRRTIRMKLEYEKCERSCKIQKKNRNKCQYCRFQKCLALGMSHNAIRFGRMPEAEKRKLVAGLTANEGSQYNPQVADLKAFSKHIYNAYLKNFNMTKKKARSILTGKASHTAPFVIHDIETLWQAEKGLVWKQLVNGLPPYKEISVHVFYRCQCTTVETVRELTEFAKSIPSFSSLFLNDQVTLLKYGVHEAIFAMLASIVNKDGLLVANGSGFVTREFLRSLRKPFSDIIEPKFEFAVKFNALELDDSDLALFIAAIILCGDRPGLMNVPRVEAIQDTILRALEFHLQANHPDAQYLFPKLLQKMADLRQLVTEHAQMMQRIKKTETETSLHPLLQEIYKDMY

The target in the assay is Peroxisome proliferator-activated receptor delta (Homo sapiens) (UniProt Q03181). Description: qHTS assay to identify small molecule agonists of the peroxisome proliferator-activated receptor delta (PPARd) signaling pathway (AID 743212). The conditions noted are these: HEK293H PPARd-UAS-bla, beta-lactamase FRET ratio, 17 h; series mostly up to 62.6 µM. The source says:
U.S. Tox21 Program National Center for Advancing Translational Sciences [NCATS] NIH Chemical Genomics Center [NCGC] U.S. Environmental Protection Agency [EPA] National Institutes of Environmental Health Sciences [NIEHS] National Toxicology Program [NTP] U.S. Food and Drug Administration [FDA] Tox21 Assay Overview: The peroxisome proliferator-activated receptors (PPARs) are lipid-activated transcription factors of the nuclear receptor superfamily with three distinct subtypes namely PPAR alpha, PPAR delta (PPARd) and PPAR gamma. All these subtypes heterodimerizes with Retinoid X receptor (RXR) and have different physiological functions. […] To identify the compounds that activate PPAR-delta signaling, GeneBLAzer PPAR delta UAS-bla HEK293H cell line (Invitrogen, Carlsbad, CA, USA) containing a beta-lactamase reporter gene under the control of an Upstream Activator Sequence (UAS) was used to screen the Tox21 compound library.
Tox21 Assay Protocol Summary: PPARd-bla cells were dispensed at 3000 cells/6uL/well in 1536-well black wall/clear bottom plates using a Multidrop Combi (Thermo Fisher Scientific, Waltham, MA) dispenser. After the assay plates were incubated at 37 C and 5% CO2 for 5 h, 23 nL of compounds dissolved in DMSO, positive controls or DMSO only was transferred to the assay plate by a Pintool station (Kalypsys, San Diego, CA). The assay plates were incubated at 37C for 17 h. After 1 uL of LiveBLAzerTM B/G FRET substrate was added using a Bioraptr Flying Reagent Dispenser (FRD) workstation (Beckman Coulter, Indianapolis, IN, USA), the plates were incubated at room temperature for 2 h, and fluorescence intensity was measured by an Envision plate reader (PerkinElmer, Shelton, CT).
(qHTS replaces the single test concentration by a dilution series.)
For the compound `O=C1CCCc2ccccc21`, the outcome was inactive.
As for `C[C@@H]1CN(c2c(F)c(F)c3c(=O)c(C(=O)O)cn(C4CC4)c3c2F)C[C@H](C)N1`, the entry is “inactive”; as for `Cc1cc(NS(=O)(=O)c2ccc(N)cc2)nc(C)n1`, “inactive”; as for `CC(=O)Nc1ccc(C)c(Cl)c1`, “inactive”.
On to `Cc1nc(N)nc(N)c1-c1ccc(Cl)c(Cl)c1`, for which the result was inactive.
As for `Cc1c[nH]c(=S)[nH]c1=O`, the outcome was inactive.
For the compound `CCCNC(C)(C)COC(=O)c1ccccc1`, the outcome was inactive.
In the case of `OC[C@H]1O[C@@H](O[C@H]2[C@H](O)[C@@H](O)[C@H](O)O[C@@H]2CO)[C@H](O)[C@@H](O)[C@H]1O` it was “inactive”; in that of `FC(F)(F)C(F)(F)C(F)(F)C(F)(F)C(F)(F)C(F)(F)C(F)(F)C(F)(F)Br`, “inactive”.
In the case of `N#Cc1ccc(C(c2ccc(C#N)cc2)n2cncn2)cc1`, the outcome was inactive.
In the case of `CCN1CC(CCN2CCOCC2)C(c2ccccc2)(c2ccccc2)C1=O` (stereo not given) it was “inactive”; in that of `CCN[C@H]1CN(CCCOC)S(=O)(=O)c2sc(S(N)(=O)=O)cc21`, “inactive”; in that of `CCCN(CCC)C(=O)C(CCC(=O)O)NC(=O)c1ccccc1` (stereo not given), “inactive”.
As to `CCCCC(CC)COC(=O)COc1cc(Cl)c(Cl)cc1Cl` (stereo not given), the outcome was inactive.
For the compound `CN1CCN(c2c(F)cc3c(=O)c(C(=O)O)cn(CCF)c3c2F)CC1`, the outcome was inactive.
Turning to `CCOC(=O)c1cc(=O)c2c(OCC(COc3cccc4oc(C(=O)OCC)cc(=O)c34)OC(=O)[C@@H](N)CCCCN)cccc2o1`, the outcome was inactive.
Take `CCCc1c2oc(C(=O)O)cc(=O)c2cc2c(=O)cc(C(=O)O)n(CC)c12`: the result was inactive.
On to `CC(C)=CCCC(C)CCOC=O` (stereo not given), for which the result was inactive.
As for `COC(=O)C(C)O` (stereo not given), the entry is “inactive”; as for `CC(C)C(=O)OCC(C)(C)C(O)C(C)C` (stereo not given), “inactive”; as for `COc1ccc(S(=O)(=O)Nc2nnc(CC(C)C)s2)cc1`, “inactive”.
`O=c1[nH]cnc2c1ncn2[C@@H]1O[C@H](CO)[C@@H](O)[C@H]1O`: the result was inactive.
As for `Cc1ccc([N+](=O)[O-])cc1Cl`, the entry is “inactive”; as for `Cc1c(C(=O)NCCO)[n+](=O)c2ccccc2n1[O-]`, “inactive”; as for `CCC/C=C/CO`, “inactive”.
For the compound `OCC(CBr)(CBr)CBr`, the outcome was inactive.
In the case of `CN(CCCN1c2ccccc2CCc2ccccc21)CC(=O)c1ccc(Cl)cc1`, the result was inactive.
On to `C=CCCC=C`, for which the outcome was inactive.
Regarding `O=CCCc1ccccc1`, the result was inactive.
In the case of `COc1cc(Cl)ccc1Cl` it was “inactive”; in that of `CCN(CC)CCNC(=O)COc1ccc(Cl)cc1`, “inactive”.
`CC(C)CC(=O)OCc1ccccc1`: the outcome was inactive.
In the case of `COc1cc(N)c(Cl)cc1C(=O)NC1CCN(Cc2ccccc2)CC1` it was “inactive”; in that of `CC/C=C\CCOC(=O)C(C)C`, “inactive”; in that of `CCCCCCCCCCCCCCCCOP(=O)([O-])OCC[N+](C)(C)C`, “inactive”.
Turning to `CC1(C)S[C@@H]2[C@H](NC(=O)C(C(=O)O)c3ccccc3)C(=O)N2[C@H]1C(=O)O` (stereo not given in full), the result was inactive.
On to `CN1CCC[C@@H]1Cc1c[nH]c2ccc(CCS(=O)(=O)c3ccccc3)cc12`, for which the outcome was inactive.
As for `CCNCCO`, the outcome was inactive.
Turning to `CCN(CC)C(=O)N(CC)CC`, the outcome was inactive.
With `CCN(CC)CCOc1ccc(Cc2ccccc2)cc1`, the result was inactive.

(Values after PubChem BioAssay (Tox21).)
